Experimental data taken from PubChem BioAssay.
Calls of active or inactive are those of the source.

Assays:
[1] = tested on: PRMT1 (protein arginine N-methyltransferase 1); assay: small molecules binding arginine methyltransferase PRMT1 – biochemical, small-molecule microarray, 635 nm fluorescence, primary screen (AID 1088); conditions: higher = more signal;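 also: binding of Prmt1 protein to compounds spotted on small-molecule microarray slides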
[2] = growth effects on S. cerevisiae YJM789 – YJM789 clinical isolate, OD600, 24 h, basal, primary screen (AID 1089); conditions: higher = more signal, called active from +8 up or from −8 down;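 also: growth of clinical yeast isolate S. cerevisiae YJM 789 seeded 1000 cells per well; test concentration not given here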
[3] = S. pombe growth modifiers, basal conditions – strain 972, OD600, 24 h, no modulator, primary screen (AID 1090);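 also: basal condition with compound alone and no growth modifier present; test concentration not given here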; conditions: S. pombe 972 growth, higher = more signal, called active from +8 up or from −8 down
[4] = budding yeast growth modifiers under rapamycin – strain BY4716, OD600, 96 h, primary screen (AID 1091); also: test concentration not given here; conditions: S. cerevisiae BY4716 + rapamycin, higher = more signal, called active from +8 up or from −8 down
[5] = target: Torsin-1A-interacting protein 2 (Homo sapiens) (UniProt Q8NFQ8); assay: small molecules binding lysate-expressed LULL1 – cell lysate, human LULL1 lysate, 635/667 nm fluorescence, primary screen (AID 1092); conditions: small-molecule microarray, hLULL1 lysate binding, 635 nm fluorescence; higher = more signal;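 also: probe is lysate of COS7 cells overexpressing human LULL1; score merges per-feature 667 nm fluorescence with signal-to-noise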
Torsin-1A-interacting protein 2 (Homo sapiens), sequence (Q8NFQ8 whole entry, looked up): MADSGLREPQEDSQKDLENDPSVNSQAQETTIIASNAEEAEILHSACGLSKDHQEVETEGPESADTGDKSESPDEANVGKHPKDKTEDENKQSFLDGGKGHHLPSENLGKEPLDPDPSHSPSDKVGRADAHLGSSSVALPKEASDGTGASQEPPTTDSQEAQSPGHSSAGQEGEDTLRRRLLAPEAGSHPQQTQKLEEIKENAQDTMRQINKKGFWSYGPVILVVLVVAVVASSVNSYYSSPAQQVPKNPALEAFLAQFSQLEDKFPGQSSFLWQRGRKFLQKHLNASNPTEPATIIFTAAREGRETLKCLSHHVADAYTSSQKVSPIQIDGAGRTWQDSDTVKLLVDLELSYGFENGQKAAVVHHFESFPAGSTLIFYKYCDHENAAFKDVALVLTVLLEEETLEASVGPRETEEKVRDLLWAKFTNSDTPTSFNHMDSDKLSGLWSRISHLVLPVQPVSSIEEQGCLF

[6] = optical density change of DRC41 E. coli – strain DRC41, OD650, 24 h, E. coli filamentation project, primary screen (AID 1093);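 also: MC1000 strain lacking acrAB efflux and sulA so SOS filamentation is blocked; test concentration not given here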; conditions: E. coli DRC41 growth, higher = more signal, called active from +8 up or from −8 down
[7] = probe aLefty2 binding to arrayed compounds – biochemical, biotinylated probe, 635/667 nm fluorescence, primary screen (AID 1094); conditions: small-molecule microarray, higher = more signal;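 also: score merges spot fluorescence near 667 nm with spot signal-to-noise ratio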
[8] = tested on: Noggin (protein binding on small-molecule microarray); assay: small molecules binding Noggin protein – biochemical, 635/667 nm fluorescence, primary screen (AID 1095); conditions: 635 nm fluorescence, higher = more signal;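 also: score merges 667 nm feature fluorescence with signal to noise over triplicate slides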
[9] = target: Neurogenic locus notch homolog protein 3 (Homo sapiens) (UniProt Q9UM47); assay: small molecules binding NOTCH3 protein – biochemical, 635/667 nm fluorescence, primary screen (AID 1096); conditions: small-molecule microarray, 635 nm fluorescence, higher = more signal
Neurogenic locus notch homolog protein 3 (Homo sapiens), sequence (Q9UM47 whole entry, looked up): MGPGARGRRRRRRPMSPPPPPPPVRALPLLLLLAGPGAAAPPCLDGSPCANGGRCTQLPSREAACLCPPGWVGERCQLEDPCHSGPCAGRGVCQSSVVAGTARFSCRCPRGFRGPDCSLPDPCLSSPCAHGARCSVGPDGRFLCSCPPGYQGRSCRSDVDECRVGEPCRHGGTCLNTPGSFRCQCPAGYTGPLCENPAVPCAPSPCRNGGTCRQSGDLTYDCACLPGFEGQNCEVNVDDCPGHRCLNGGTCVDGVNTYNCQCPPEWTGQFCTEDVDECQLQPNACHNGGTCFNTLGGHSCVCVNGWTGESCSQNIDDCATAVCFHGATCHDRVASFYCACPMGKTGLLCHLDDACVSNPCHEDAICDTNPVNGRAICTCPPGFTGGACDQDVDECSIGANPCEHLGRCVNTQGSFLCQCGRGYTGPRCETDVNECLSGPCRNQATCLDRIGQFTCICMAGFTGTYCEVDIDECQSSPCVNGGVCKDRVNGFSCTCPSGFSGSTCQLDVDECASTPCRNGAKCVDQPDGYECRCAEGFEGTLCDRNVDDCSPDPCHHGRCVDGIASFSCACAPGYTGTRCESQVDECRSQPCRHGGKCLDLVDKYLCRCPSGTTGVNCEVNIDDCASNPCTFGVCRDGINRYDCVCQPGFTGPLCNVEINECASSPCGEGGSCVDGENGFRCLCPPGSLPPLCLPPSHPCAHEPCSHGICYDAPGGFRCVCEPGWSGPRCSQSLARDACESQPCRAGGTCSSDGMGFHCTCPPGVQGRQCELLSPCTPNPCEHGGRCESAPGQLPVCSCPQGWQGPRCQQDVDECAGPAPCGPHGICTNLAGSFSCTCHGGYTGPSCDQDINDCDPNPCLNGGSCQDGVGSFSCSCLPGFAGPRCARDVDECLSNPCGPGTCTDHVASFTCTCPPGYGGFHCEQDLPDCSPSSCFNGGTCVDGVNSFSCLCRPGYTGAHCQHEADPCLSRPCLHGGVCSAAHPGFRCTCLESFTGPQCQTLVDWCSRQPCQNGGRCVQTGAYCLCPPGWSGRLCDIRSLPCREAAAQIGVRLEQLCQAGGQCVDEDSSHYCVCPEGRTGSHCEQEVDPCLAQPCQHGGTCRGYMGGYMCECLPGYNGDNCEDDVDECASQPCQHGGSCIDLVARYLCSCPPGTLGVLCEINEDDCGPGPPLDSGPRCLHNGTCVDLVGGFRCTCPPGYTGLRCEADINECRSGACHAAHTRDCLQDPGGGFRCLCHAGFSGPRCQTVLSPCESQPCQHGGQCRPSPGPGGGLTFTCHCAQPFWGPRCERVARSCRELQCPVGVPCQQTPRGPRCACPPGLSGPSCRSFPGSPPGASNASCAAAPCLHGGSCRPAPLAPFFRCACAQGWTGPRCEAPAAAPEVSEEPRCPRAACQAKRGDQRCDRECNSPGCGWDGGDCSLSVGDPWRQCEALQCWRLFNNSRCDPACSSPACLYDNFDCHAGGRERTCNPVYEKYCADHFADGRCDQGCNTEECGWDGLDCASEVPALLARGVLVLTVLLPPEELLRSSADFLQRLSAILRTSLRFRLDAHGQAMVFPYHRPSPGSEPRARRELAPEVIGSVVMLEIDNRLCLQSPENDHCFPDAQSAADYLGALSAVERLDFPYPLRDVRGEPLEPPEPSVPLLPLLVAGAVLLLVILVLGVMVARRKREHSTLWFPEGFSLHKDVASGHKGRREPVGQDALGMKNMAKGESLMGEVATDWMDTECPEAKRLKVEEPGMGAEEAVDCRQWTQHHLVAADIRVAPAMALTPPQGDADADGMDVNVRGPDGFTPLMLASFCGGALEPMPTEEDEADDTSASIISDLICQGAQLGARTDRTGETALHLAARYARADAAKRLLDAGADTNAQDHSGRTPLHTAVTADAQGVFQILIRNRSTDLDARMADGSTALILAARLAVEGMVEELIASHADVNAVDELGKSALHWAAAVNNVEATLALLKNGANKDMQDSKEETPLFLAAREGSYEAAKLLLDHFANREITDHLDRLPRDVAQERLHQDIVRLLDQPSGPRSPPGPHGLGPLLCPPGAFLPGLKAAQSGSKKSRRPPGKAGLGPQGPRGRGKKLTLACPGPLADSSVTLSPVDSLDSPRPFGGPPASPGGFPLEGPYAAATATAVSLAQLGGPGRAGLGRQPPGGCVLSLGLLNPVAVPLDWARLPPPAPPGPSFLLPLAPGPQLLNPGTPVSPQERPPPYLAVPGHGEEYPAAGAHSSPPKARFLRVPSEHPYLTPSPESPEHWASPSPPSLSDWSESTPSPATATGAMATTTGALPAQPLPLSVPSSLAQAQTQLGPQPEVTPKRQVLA

[10] = probe aEGFR binding to arrayed compounds – biochemical, biotinylated probe, 635/667 nm fluorescence, primary screen (AID 1097); conditions: small-molecule microarray, higher = more signal;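 also: probe is a biotinylated anti-EGFR antibody binding compounds printed on slides; score combines fluorescence near 667 nm and signal to noise of each spot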
[11] = tested on: Plasmodium falciparum Sir2 (PF13_0152, Sir2A); assay: Plasmodium falciparum Sir2A binding compounds – biochemical, small-molecule microarray, 635 nm fluorescence, primary screen (AID 1098); conditions: fluorescence 635 nm, higher = more signal;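 also: score merges spot fluorescence intensity with its signal-to-noise ratio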
[12] = probe aDKK1 binding to arrayed compounds – biochemical, biotinylated probe, 635/667 nm fluorescence, primary screen (AID 1099); conditions: small-molecule microarray, higher = more signal;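 also: score merges 667nm spot fluorescence with signal to noise across triplicate slides; reference of the scale not given here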
[13] = probe aCHRDL2 binding to arrayed compounds – biochemical, biotinylated probe, 635/667 nm fluorescence, primary screen (AID 1100); conditions: small-molecule microarray, higher = more signal
[14] = change in splice reporter luminescence, either direction, cell-based, HEK293, spliceosome inhibition project, primary screen (AID 1101); conditions: HEK293 splicing luciferase reporter, 24 h, higher = more signal, called active from +8 up or from −8 down;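 also: HEK293 cells carrying a splicing-competent luciferase reporter gene; test concentration not given here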
[15] = target: Fibroblast growth factor 10 (Homo sapiens) (UniProt O15520); assay: compounds binding fibroblast growth factor 10 – biochemical, small-molecule microarray, 635 nm fluorescence, primary screen (AID 1102); conditions: FGF10 binding, fluorescence 635 nm, higher = more signal
Fibroblast growth factor 10 (Homo sapiens), sequence (O15520 whole entry, looked up): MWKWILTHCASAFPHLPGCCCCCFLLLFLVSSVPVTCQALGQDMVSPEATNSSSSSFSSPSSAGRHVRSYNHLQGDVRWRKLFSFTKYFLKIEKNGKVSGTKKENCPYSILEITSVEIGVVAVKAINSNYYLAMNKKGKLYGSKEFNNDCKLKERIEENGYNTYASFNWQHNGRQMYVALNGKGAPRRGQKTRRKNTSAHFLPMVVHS

[16] = tested on: glycogen synthase kinase-3 (GSK3A per assay name; protocol says GSK3B); assay: compounds binding glycogen synthase kinase-3 – biochemical, small-molecule microarray, 635 nm fluorescence, GSK3A, primary screen (AID 1103); conditions: fluorescence 635 nm, higher = more signal; also: the record names both GSK3A and GSK3B
[17] = target: Epidermal growth factor receptor (Homo sapiens) (UniProt P00533); assay: compounds binding epidermal growth factor receptor – biochemical, small-molecule microarray, 635 nm fluorescence, primary screen (AID 1104); conditions: EGFR binding, higher = more signal;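 also: score merges 667 nm emission intensity with spot signal to noise over triplicate slides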
Epidermal growth factor receptor (Homo sapiens), sequence (P00533 whole entry, looked up): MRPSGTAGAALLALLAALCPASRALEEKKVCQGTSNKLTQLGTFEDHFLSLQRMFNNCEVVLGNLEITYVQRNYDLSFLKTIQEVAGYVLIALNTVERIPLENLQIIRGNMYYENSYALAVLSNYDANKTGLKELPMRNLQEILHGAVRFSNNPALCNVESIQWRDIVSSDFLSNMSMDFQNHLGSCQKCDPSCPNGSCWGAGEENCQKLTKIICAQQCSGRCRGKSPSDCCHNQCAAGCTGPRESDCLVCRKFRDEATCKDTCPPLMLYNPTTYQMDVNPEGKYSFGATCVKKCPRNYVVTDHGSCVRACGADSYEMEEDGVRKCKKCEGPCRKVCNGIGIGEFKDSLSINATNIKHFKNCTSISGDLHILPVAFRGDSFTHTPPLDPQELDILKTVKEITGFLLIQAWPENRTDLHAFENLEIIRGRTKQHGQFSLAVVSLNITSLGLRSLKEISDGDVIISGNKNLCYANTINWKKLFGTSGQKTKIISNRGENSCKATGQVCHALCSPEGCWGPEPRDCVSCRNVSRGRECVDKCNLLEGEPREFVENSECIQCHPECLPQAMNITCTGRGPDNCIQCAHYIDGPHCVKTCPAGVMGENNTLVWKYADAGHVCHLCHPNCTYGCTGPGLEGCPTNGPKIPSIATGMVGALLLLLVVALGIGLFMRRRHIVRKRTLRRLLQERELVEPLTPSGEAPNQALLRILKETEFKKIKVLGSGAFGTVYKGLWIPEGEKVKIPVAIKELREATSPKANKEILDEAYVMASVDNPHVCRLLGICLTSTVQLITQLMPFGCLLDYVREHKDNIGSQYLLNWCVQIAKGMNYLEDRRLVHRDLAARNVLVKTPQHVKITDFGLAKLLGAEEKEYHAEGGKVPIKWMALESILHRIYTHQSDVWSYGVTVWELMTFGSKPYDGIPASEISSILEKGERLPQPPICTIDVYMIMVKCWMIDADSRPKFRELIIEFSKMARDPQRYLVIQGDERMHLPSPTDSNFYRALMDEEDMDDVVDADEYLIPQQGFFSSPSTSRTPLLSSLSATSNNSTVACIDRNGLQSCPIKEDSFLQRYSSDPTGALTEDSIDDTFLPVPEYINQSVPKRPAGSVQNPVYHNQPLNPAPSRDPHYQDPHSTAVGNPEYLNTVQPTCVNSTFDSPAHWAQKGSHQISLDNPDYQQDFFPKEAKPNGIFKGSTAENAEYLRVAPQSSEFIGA

[18] = target: Follistatin-related protein 3 (Homo sapiens) (UniProt O95633); assay: compounds binding follistatin-related protein 3 – biochemical, small-molecule microarray, 635 nm fluorescence, primary screen (AID 1105); conditions: FSTL3 binding, higher = more signal;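 also: score merges emission near 667 nm and signal to noise per printed spot across three slides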
Follistatin-related protein 3 (Homo sapiens), sequence (O95633 whole entry, looked up): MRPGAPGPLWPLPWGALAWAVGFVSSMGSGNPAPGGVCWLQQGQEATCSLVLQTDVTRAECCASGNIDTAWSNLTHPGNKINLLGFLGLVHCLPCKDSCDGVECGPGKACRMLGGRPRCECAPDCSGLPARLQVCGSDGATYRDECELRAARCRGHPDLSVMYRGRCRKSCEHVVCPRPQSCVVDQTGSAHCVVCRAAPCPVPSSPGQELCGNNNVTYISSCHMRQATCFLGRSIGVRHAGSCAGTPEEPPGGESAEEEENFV

[19] = target: Dickkopf-related protein 1 (Homo sapiens) (UniProt O94907); assay: small molecules binding DKK1 protein – biochemical, small-molecule microarray, 635 nm fluorescence scan, primary screen (AID 1106); conditions: higher = more signal;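 also: score merges emission near 667 nm with signal to noise over three replicate slides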
Dickkopf-related protein 1 (Homo sapiens), sequence (O94907 whole entry, looked up): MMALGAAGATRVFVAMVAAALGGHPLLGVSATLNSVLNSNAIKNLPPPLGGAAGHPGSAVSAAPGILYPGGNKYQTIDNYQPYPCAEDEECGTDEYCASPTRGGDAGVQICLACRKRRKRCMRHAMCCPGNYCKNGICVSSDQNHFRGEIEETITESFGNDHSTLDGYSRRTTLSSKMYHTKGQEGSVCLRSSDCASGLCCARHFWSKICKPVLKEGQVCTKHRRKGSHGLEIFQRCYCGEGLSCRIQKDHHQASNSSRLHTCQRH

[20] = tested on: Inhibin beta A chain (activin A); assay: small molecules binding activin A – biochemical, small-molecule microarray, 635 nm fluorescence scan, primary screen (AID 1107); conditions: INHBA, higher = more signal;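 also: mouse activin A protein probed at 4.33 µg/mL on printed slides; score merges bound-protein fluorescence near 667 nm with spot signal-to-noise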

SMILES	composite z-score [1]	z-score [2]	z-score [3]	z-score [4]	composite z-score [5]	z-score [6]	composite z-score [7]	composite z-score [8]	composite z-score [9]	composite z-score [10]	composite z-score [11]	composite z-score [12]	composite z-score [13]	z-score [14]	composite z-score [15]	composite z-score [16]	composite z-score [17]	composite z-score [18]	composite z-score [19]	composite z-score [20]
CC(C)(C)OC(=O)CC[C@]12N=C(c3ccc(OCCCO)cc3)O[C@H]1c1ccccc1N(Cc1ccccc1)C2=O	1.54	0.429 (inactive)	-1.1 (inactive)	5.79 (inactive)	2.72	0.911 (inactive)	0.12	0.938	0.967	-0.128	0.907	0.492	0.462	-0.601 (inactive)	1.18	1.26	-0.0167	0.483	0.168	0.777
CN(C)C(=O)[C@@]1(CCC(=O)OC(C)(C)C)N=C(c2ccc(OCCCO)cc2)O[C@H]1c1ccccc1CN=[N+]=[N-]	1.51	-0.142 (inactive)	0.245 (inactive)	-1.11 (inactive)	3.83	0.488 (inactive)	0.047	0.968	0.599	-0.0238	1.6	0.473	0.724	0.277 (inactive)	0.965	-0.416	-0.341	0.442	-0.695	-0.0415
CN1C(=O)[C@@]2(Cc3ccccc3)N=C(c3ccc(OCCCO)cc3)O[C@H]2c2ccccc21	1.56	-1.28 (inactive)	-4.11 (inactive)	0.843 (inactive)	2.94	0.291 (inactive)	0.109	0.955	1	-0.0982	0.318	0.428	1.02	-0.528 (inactive)	1.3	1.32	0.261	1.11	0.191	1.16
[N-]=[N+]=NCc1ccccc1C[C@]1(C(=O)N2CCOCC2)COC(c2ccc(OCCCO)cc2)=N1	1.5	-0.486 (inactive)	-5.38 (inactive)	32.4 (active)	2.39	3.3 (inactive)	0.273	-0.296	0.364	0.0706	0.947	1.05	1.05	-0.363 (inactive)	0.396	0.935	-0.505	0.0724	-0.921	0.983
C=CCN1C(=O)[C@]2(O[C@H](CCO)[C@@H]([Si](C)(C)c3ccc(OC)cc3)[C@@H]2C)c2cc(NC(=O)c3ccc(OC)cc3)ccc21	1.5	0.405 (inactive)	-1.91 (inactive)	2.89 (inactive)	0.739	0.577 (inactive)	-0.166	1.62	0.924	-0.111	0.527	-0.19	-0.525	-2.1 (inactive)	0.468	0.448	0.484	1.23	0.682	0.982
C=C(COC)C(=O)CC[C@H](OC(=O)c1cccnc1)c1ccc(CO)o1	1.33	-1.26 (inactive)	-0.292 (inactive)	-0.35 (inactive)	0.103	-0.252 (inactive)	-0.132	1.1	1.02	-0.0313	1.44	-0.424	-0.686	0.591 (inactive)	0.905	0.596	0.393	1.3	1.42	0.488
O=C1C2C=CC(C(O)c3cccc(O)c3)N(Nc3ccccc3)C2C(=O)N1c1ccccc1 (stereo not given)	-0.413	0.629 (inactive)	-0.581 (inactive)	0.299 (inactive)	2.92	-0.542 (inactive)	0.005	-0.525	0.535	-0.0416	-0.131	0.305	0.272	-0.664 (inactive)	0.134	-0.194	0.112	-0.0752	-0.347	0.959
C[C@@H]1ON(c2ccc(I)cc2)[C@H](c2ccc(OC(=O)OC(C)(C)C)cc2)[C@H]1C(=O)N1C(=O)OC[C@H]1Cc1ccccc1	1.35	-0.0865 (inactive)	-1.73 (inactive)	1.9 (inactive)	2.08	1.77 (inactive)	-0.0736	0.447	1.02	-0.0351	0.718	-0.14	-0.345	-1.78 (inactive)	0.367	1.07	0.458	0.872	0.567	0.0676
O=C1OCCC=C[C@H]2OC34C=CCN(c5ccc(Cl)cc5)C(=O)[C@H]3N(CCCCCCO)C(=O)[C@@H]4C12 (stereo not given in full)	0.117	0.115 (inactive)	-1.1 (inactive)	-0.337 (inactive)	0.455	1.78 (inactive)	-0.139	-0.979	-0.379	-0.191	1.12	-0.0366	0.499	0.189 (inactive)	-0.744	-0.359	-1.23	-0.509	-0.712	-0.279
C=C(CCCC)/C(=C/C[C@H](OC(C)=O)c1ccc(OCCO)cc1)c1cc(C(=O)OC)ccc1OC	1.25	0.966 (inactive)	-0.628 (inactive)	-0.59 (inactive)	2.36	0.54 (inactive)	-0.0238	0.917	0.563	-0.115	1.58	-0.131	0.104	0.0591 (inactive)	1	0.699	-0.616	0.613	-0.304	0.562
